# Test results from PubChem BioAssay (NCI).
# The panel holds about 79,000 compounds, 15% with a hit somewhere; the sample as a whole holds those more often. A number with no mark means an inactive call. Calls of active or inactive are those of the source. No stated cut-off is given here; in the data, active means growth inhibition above about 70%; inactive means the rest.
# Experiments:
# [1] = NCI Yeast Anticancer Drug Screen. Data for the rad50 strain (AID 155);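 further: 0% = growth of vehicle-only cultures of the same strain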; settings: S. cerevisiae rad50 strain growth inhibition; at 50.0 µM; active compounds read high
# Procedure, shortened: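 Readout: growth inhibition relative to vehicle-treated cultures. Compound exposure was carried out in a genetically defined yeast strain deficient in DNA damage repair.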
# [2] = NCI Yeast Anticancer Drug Screen. Data for the mec2-1 strain (AID 157); settings: S. cerevisiae mec2-1 strain, at 50.0 µM, active compounds read high
# Procedure, shortened: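 Each compound was tested on mec2-1 yeast, a strain altered in DNA damage repair or cell cycle control. Growth inhibition is reported relative to vehicle.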
# [3] = NCI Yeast Anticancer Drug Screen. Data for the sgs1 mgt1 strain (AID 161);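 further: 0% = growth of cultures given vehicle only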; settings: S. cerevisiae sgs1 mgt1 strain, at 50.0 µM, active compounds read high
# Procedure, shortened: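 Test agents were incubated with a DNA-repair-mutant yeast strain. Growth was then read and compared against vehicle-treated controls.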
# [4] = NCI Yeast Anticancer Drug Screen. Data for the cln2 rad14 strain (AID 165);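 further: 0% = growth equal to vehicle treated cultures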; settings: S. cerevisiae cln2 rad14 strain, at 50.0 µM, active compounds read high
# Procedure, shortened: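 Test compounds were added to cln2 rad14 yeast cultures; inhibition of growth was then determined by comparison with vehicle treatment.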
# [5] = NCI Yeast Anticancer Drug Screen. Data for the bub3 strain (AID 167); settings: S. cerevisiae bub3 mutant strain, at 50.0 µM, active compounds read high
# Procedure, shortened: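 Readout: yeast growth inhibition, expressed relative to vehicle-only wells. The test organism is a mutant strain from a panel with lesions in DNA repair or checkpoint genes.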
# [6] = NCI Yeast Anticancer Drug Screen. Data for the mlh1 rad18 strain (AID 175); settings: S. cerevisiae mlh1 rad18 strain growth inhibition; at 50.0 µM; active compounds read high
# Procedure, shortened: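 Inhibition values reflect reduced growth of mutant yeast versus vehicle-treated controls following compound exposure; the mutations affect DNA damage repair.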
SMILES,growth inhibition [1],growth inhibition [2],growth inhibition [3],growth inhibition [4],growth inhibition [5],growth inhibition [6]
COC(=O)c1csnn1,1.2%,10.8%,12.7%,8.5%,4.3%,10.2%
COC(=O)c1ccc(SCCC(=O)CO)cc1,19.4%,15.9%,-4.6%,5.35%,13%,23.9%
C(=C\c1csnn1)/c1cccnc1,29.9%,-1.95%,2.05%,6.35%,9.3%,5.75%
C=CCCCCCCCCCCCCCCC,-36%,-26.9%,-26.2%,5.3%,-31.9%,-35%
O=[N+]([O-])c1cccnc1Oc1cccc(C(F)(F)F)c1,-16.8%,21.9%,14.4%,-7.95%,-16.1%,1.15%
CS(=O)(=O)C(CCC(=O)C(c1ccccc1)c1ccccc1)C(=O)c1ccccc1 (stereo unspecified),-7.7%,-11%,-20.5%,-39.5%,-1.55%,-29.2%
COc1ccc(C2c3cc4c(cc3OC(NNS(=O)(=O)c3ccc(C)cc3)C2C)OCO4)cc1 (stereo unspecified),-22.4%,12.9%,9.55%,4.4%,-5.1%,34.2%
O=C(Nc1cccc(Cl)c1)Oc1cccnc1,-5.1%,-29.9%,7.7%,-4.55%,-2.85%,-12.6%
O=C(Nc1ccc(F)c([N+](=O)[O-])c1)Nc1cc(C(F)(F)F)ccc1Cl,9.4%,1%,0.55%,-0.4%,-4.65%,24.2%
Cc1ccc(N(C)c2cc(=O)n(C)c(=O)[nH]2)cc1C,14.4%,16.2%,10.3%,28.3%,12.4%,14.4%
CCCCCCC1=CCCC1=O,-3.5%,-25.4%,-3.35%,-3.6%,2.55%,11.5%
CC(N)(CCSCP(=O)(O)O)C(=O)O (stereo unspecified),-22.1%,-7.4%,-19.5%,-26.9%,-7.45%,-27.4%
O=C(Cc1ccccc1)NN1C(=O)/C(=C\c2ccccc2)SC1=Nc1ccccc1,12%,-1.35%,19.3%,35.5%,9.15%,10.8%
O=C1C2=C(c3ccccc31)C(c1ccccc1Cl)N1C(=O)CCSC1=N2 (stereo unspecified),2.9%,0.4%,13.9%,8.85%,4.65%,-3.45%
O=C(O)c1cccc2c1cc(Br)c1ccccc12,22.6%,23.2%,32%,-42.5%,15.8%,24.7%
c1ccc(COC2COC(OCc3ccccc3)C(OCc3ccccc3)C2OCc2ccccc2)cc1 (stereo unspecified),1.05%,-3.45%,3.4%,-36.4%,12.4%,-3.3%
CC1Cc2c([nH]c(=O)n(C)c2=O)O1 (stereo unspecified),1.15%,8.2%,8.4%,-1.5%,-21.1%,2.1%
C=CC12CCC(CC1)n1c(=O)n(C)c(=O)n12,-8.05%,-11.7%,-11.4%,-34.5%,-18%,-6.8%
CCOC(=O)CCC(C)=O,22.8%,11.2%,14.9%,20.5%,14.7%,11%
c1ccc2c(c1)N=C(c1ccc3ccccc3c1)CC(c1cccc3ccccc13)S2 (stereo unspecified),13.2%,5.25%,-33.1%,33.1%,19.3%,-3.15%
ClC(c1ccccc1)(c1ccccc1)C(Cl)(c1ccccc1)c1ccccc1,45.9%,5.05%,24.1%,11.8%,4.6%,26.9%

SMILES,growth inhibition [1],growth inhibition [2],growth inhibition [3],growth inhibition [4],growth inhibition [5],growth inhibition [6]
CC1CC(OC(=O)c2ccccc2)CCC1=O (stereo unspecified),-5.6%,-2.85%,-7.65%,14.5%,15.6%,-7.8%
OC1OC(CCl)C(Cl)C(O)C1O (stereo unspecified),0.55%,-2.95%,9.9%,-11%,-18.9%,-16.6%
C=C(C)[C@@H]1CC=C(CO)CC1,15.7%,-1.95%,0.45%,22.1%,28.3%,8.4%
COC(=O)c1cc(-c2ccccc2)c2c(=O)n(-c3ccccc3)[nH]c2n1,13.7%,7.35%,20.5%,-10.3%,-4.55%,4.85%
CC([C@H]1CC[C@H]2[C@@H]3CC=C4C[C@@H](O)CC[C@]4(C)[C@H]3CC[C@]12C)C(O)(c1ccccc1)c1ccccc1 (stereo partly specified),40.9%,19.8%,43.4%,37.6%,23.4%,25.2%
O=S(c1ccccc1)[C@H]1CC2C3CC4C2C4C31 (stereo partly specified),2.3%,4.7%,-1.7%,4.45%,19.9%,17.9%
O=C(CCl)Nc1ccc(SSc2ccc(NC(=O)CCl)cc2)cc1,33.8%,13%,47.1%,43.2%,10.1%,12.9%
O=C(NO)/C(CC(=O)c1ccc(O)cc1O)=N\O,4.05%,-5.5%,-8.65%,-0.7%,-11.2%,16.9%
CN(C)S(=O)(=O)c1ccc(NC(=O)OC(C)(c2ccccc2)C2CCCCC2)cc1 (stereo unspecified),17.4%,2%,4.05%,7.75%,1.35%,4%
CC1(C)CNC(C)(C)CN1,-4.45%,-11.8%,4.35%,1.1%,17.5%,-18%
Cc1cccc(C(=O)C(O)c2cccc(C)n2)n1 (stereo unspecified),7.75%,-18.4%,-1.55%,8.2%,-20.3%,4.4%
Cc1cc(Br)cc(Cl)c1O,-22.1%,-7.9%,6.55%,-11.2%,-30.2%,-12.4%
N=C(N)c1ccc(C(=N)N)cc1,-16.4%,-14.3%,-20.3%,-0.35%,-0.75%,-33.2%
CC1(C)OCC(C2CCC3(C)C4=CCC5C(C)(C)C(O)CCC5(C)C4CCC23C)CC(O)C1O (stereo unspecified),59.6%,57%,72.3% (active),76.5% (active),64.8%,31.9%
C=NC1CCCCC1,0.95%,-3.75%,-10.6%,2%,14.7%,3.75%
Cc1nc2ccc(S(=O)(=O)Nc3ccccc3Cl)cc2c(=O)n1NC(=O)CNc1ccccc1Cl,26.4%,0.2%,13.4%,6.95%,21.8%,21.3%
N#CC(C(=O)O)C1(c2ccccc2)CCCCC1 (stereo unspecified),-13%,4.95%,-5.3%,-16%,1.1%,-3.45%
CCC1(CC)NC(=S)NC1=S,24.5%,7.4%,26.4%,10%,16.4%,20%
CSC(=S)c1ccc(NSc2ccccc2[N+](=O)[O-])cc1,7.6%,23.6%,46.8%,14%,20.4%,33.8%
CCN(CC)C(C)(C)C(=O)/C=C/c1ccc(C)cc1,5.45%,-3.75%,-16.5%,12.3%,5.75%,43.1%
